From PubChem BioAssay AID588499 (NMMLSC, 2011)
About 610 (0.17%) of roughly 360,000 compounds were called active. About 2% were inconclusive and are not listed. Many of the other results were omitted from the sample, so actives are more common in it than they were. Values without a mark were called inactive. No stated cut-off is given here; in the data, active means inhibition above about 30%; inconclusive means no clear call, values can overlap the other calls; inactive means below that.

system: Botulinum neurotoxin type A light chain protease (Clostridium botulinum A str. ATCC 3502); test: BoNT/A light chain protease inhibitors, primary screen, biochemical, flow cytometry, MLPCN library (AID 588499); conditions: multiplex microsphere protease substrate cleavage, at 10 µM, stronger effect = higher value; further: plate controls were buffer without enzyme for full effect and enzyme alone for no effect

Question: `COC(=O)c1ccc2nc(-c3ccc(C)cc3)c(Cc3ccc(OC)cc3C)n2c1` was tested. Which inhibition did it give?
Answer: 0.7%

Question: `O=C(NCc1ccccc1)C1c2ccccc2OCC(=O)N1C1CC1` (configuration not stated) was tested. Which inhibition did it give?
Answer: 0%

Question: With `COc1ccc(C(=O)Nc2nc(-c3ccc(OC)cc3)c(-c3ccc([N+](=O)[O-])cc3)s2)cc1` as the molecule, how does the inhibition read?
Answer: 40.2% (active)

Question: Which inhibition does the source give for `O=C(Cn1cnc2c(OCc3ccccc3)ncnc21)NCc1nc2ccccc2[nH]1` here?
Answer: -0.1%

Question: With `Oc1cccc(CCc2ccccn2)c1` as the molecule, how does the inhibition read?
Answer: -0.4%

Question: With `Cc1ccc(N(C(=O)c2ccc(CN3CCOCC3)o2)C(C(=O)NCCC(C)C)c2cccs2)c(C)c1` (configuration not stated) as the molecule, how does the inhibition read?
Answer: -1%

Question: `O=C(OCC(=O)c1c[nH]c2ccccc12)c1cccc(O)c1` was tested. Which inhibition did it give?
Answer: 0.8%

Question: Which inhibition does the source give for `Cc1cc(C(=O)COc2ccccc2[N+](=O)[O-])c(C)n1-c1cccc(S(=O)(=O)N2CCOCC2)c1` here?
Answer: -2%

Question: For `CCOC(=O)N(C)c1c(CC)nc2c(OCc3ccccc3C(=O)OC)cccn12`, which inhibition is on record?
Answer: -0.1%

Question: How did the inhibition turn out when `CCOC(=O)c1ccn(-c2nc(-c3ccco3)cc(C(F)(F)F)n2)n1` was run?
Answer: 0.1%

Question: How did the inhibition turn out when `COc1cccc(C=CC(=O)C=CC=Cc2ccccc2)c1` was run?
Answer: 0.9%

Question: `CC(=O)Nc1cccc(Nc2ccc(C#N)cc2)c1` was tested. Which inhibition did it give?
Answer: 0%

Question: For `COc1ccc(S(=O)(=O)N(CCCN2CCCC2=O)Cc2cc3c(C)ccc(C)c3[nH]c2=O)cc1`, which inhibition is on record?
Answer: 0.4%

Question: `C#CCNC(=O)C[C@@H]1C[C@@]2(C(=O)OCC)CCCC=C2N(Cc2ccco2)C1=O` was tested. Which inhibition did it give?
Answer: -1.2%

Question: Which inhibition does the source give for `CC1CCCCC1NC(=O)NC(=O)COC(=O)C1=NN(c2ccccc2)C(=O)CC1` (configuration not stated) here?
Answer: -0.8%

Question: How did the inhibition turn out when `Cc1c(Cl)cccc1NC(=S)NCc1ccc2c(c1)OCO2` was run?
Answer: -1.1%

Question: `COC(=O)[C@]12CCCCC=C1N(Cc1ccco1)C(=O)[C@H](CC(=O)NCC1CCCCC1)C2` was tested. Which inhibition did it give?
Answer: -1.1%

Question: How did the inhibition turn out when `Cc1cc(Br)ccc1NC(=O)CCCOc1cc(=O)n(C)c2ccccc12` was run?
Answer: 0%

Question: With `Cc1ccc(S(=O)(=O)N2CC[C@H]3[C@@H](C2)C(=O)C[C@@H](c2ccccc2)N3S(=O)(=O)c2ccc(C)cc2)cc1` as the molecule, how does the inhibition read?
Answer: -0.4%

Question: How did the inhibition turn out when `CCOc1ccc(NC(=S)N2CCCCCC2)cc1` was run?
Answer: 0%

Question: For `CCN(C(=O)Cc1c(C(=O)O)n(CC)c2ccccc12)c1ccccc1C`, which inhibition is on record?
Answer: -3.2%

Question: For `Cc1cc([N+](=O)[O-])nn1Cc1ccc(F)cc1`, which inhibition is on record?
Answer: -0.3%

Question: With `CCOc1ccccc1NC(=O)C1CCCN(C(=O)Nc2ccccc2)C1` (configuration not stated) as the molecule, how does the inhibition read?
Answer: 0%

Question: How did the inhibition turn out when `CN1CCN(C(=O)c2ccc(NC(=O)c3ccc(Br)o3)cc2)CC1` was run?
Answer: 0.8%

Question: For `Cc1cccc(N(CC(=O)Nc2ccc(-c3nc4ccc(C)cc4s3)cc2)S(C)(=O)=O)c1`, which inhibition is on record?
Answer: -0.9%

Question: With `COc1cc(OC)c(-n2cc(-c3ccc(Cl)cc3)[nH]c2=O)cc1Cl` as the molecule, how does the inhibition read?
Answer: 0.1%

Question: How did the inhibition turn out when `Cn1nc(N)c2ncc(C(Cl)(Cl)Cl)nc21` was run?
Answer: 0%

Question: How did the inhibition turn out when `CCOc1ccc2ccccc2c1/C=N/NC(=O)c1c(C)cc(C)[nH]c1=O` was run?
Answer: 0.8%

Question: Which inhibition does the source give for `COc1ccc(-c2[nH][nH]c(=O)c2NC(=O)c2ccc([N+](=O)[O-])cc2)cc1` here?
Answer: 0.1%

Question: Which inhibition does the source give for `CSCC[C@H](NC(=O)NCCc1ccc(F)cc1)C(=O)O` here?
Answer: 0%

Question: `Cc1ccc(C(=O)N2CCCc3ccccc32)c(Cl)c1` was tested. Which inhibition did it give?
Answer: -0.5%

Question: With `CCOc1ncccc1C(=O)OCC(=O)c1c[nH]c2ccccc12` as the molecule, how does the inhibition read?
Answer: 36.8% (active)

Question: `Cc1ccc(Cc2c(-c3ccco3)nc3ccc(Cl)cn23)cc1` was tested. Which inhibition did it give?
Answer: 4.3%

Question: Which inhibition does the source give for `CC1=CC(=C(C#N)c2nc3ccccc3s2)C=C(C)N1c1ccc(F)cc1F` here?
Answer: 48.3% (active)

Question: Which inhibition does the source give for `CC(=NNC(=S)N1CCCCCC1)c1ccccn1` here?
Answer: 32.5% (active)

Question: With `CCSc1nc2sc3c(c2c(=O)n1-c1ccc(C)cc1)CCN(C)C3` as the molecule, how does the inhibition read?
Answer: 9.9%

Question: Which inhibition does the source give for `CCOCCCNC(=O)c1cn(CC(C)C)c(=O)c2c1c1ccccc1n2C` here?
Answer: 2.4%

Question: For `COc1ccc([C@H]2N[C@]3(CCCN(Cc4ccco4)C3=O)[C@H]3C(=O)N(C)C(=O)[C@@H]23)cc1`, which inhibition is on record?
Answer: -0.4%

Question: With `CCCc1ccc(C(O)c2ncc(-c3cccc(OC)c3)[nH]2)cc1` (configuration not stated) as the molecule, how does the inhibition read?
Answer: 0.3%

Question: For `CN(CC(=O)Nc1ccc(F)cc1)CC(=O)N1CCCCC1`, which inhibition is on record?
Answer: 0.4%

Question: For `O=C(NCCCn1ccnc1)C(=O)c1cn(CC(=O)N2CCCCCC2)c2ccccc12`, which inhibition is on record?
Answer: 30.5% (active)

Question: How did the inhibition turn out when `O=C1[C@@H]2C(c3cccnc3)=NO[C@@H]2C(=O)N1c1ccc(Cl)cc1Cl` was run?
Answer: -0.1%

Question: `CCOc1ncccc1C(=O)OCC(=O)NC1CC1` was tested. Which inhibition did it give?
Answer: -0.4%

Question: `COc1ccc(C(=O)NC(Cc2ccc(OC(=O)c3ccc(OC)cc3)cc2)C(=O)O)cc1` (configuration not stated) was tested. Which inhibition did it give?
Answer: 0.4%

Question: `CCOC(=O)C1=C(C)NC2=C(C(=O)CC(C)(C)C2)C1c1ccsc1` (configuration not stated) was tested. Which inhibition did it give?
Answer: 1.6%

Question: `COc1cccc(-c2cc3nc4c(c(N5CCC6(CC5)OCCO6)n3n2)CCCC4)c1` was tested. Which inhibition did it give?
Answer: 0.1%

Question: Which inhibition does the source give for `COc1cc(C(=O)NCc2ccc3c(c2)cc(C)n3C)cc(OC)c1OC` here?
Answer: 74.1% (active)

Question: `CCN(CC)C(=O)C(C)N1c2cccc3cccc(c23)S1(=O)=O` (configuration not stated) was tested. Which inhibition did it give?
Answer: 0.5%

Question: With `CC1CCCCC12NC(=O)N(CC(=O)Nc1ccc(S(=O)(=O)Nc3ncccn3)cc1)C2=O` (configuration not stated) as the molecule, how does the inhibition read?
Answer: -0.7%

Question: Which inhibition does the source give for `Cc1ccc(NC(=O)COc2ccc(-n3ccnc3)cc2)cc1Cl` here?
Answer: -0.5%

Question: With `CC1CCc2c(sc3nc4n(c(=O)c23)CCS4)C1` (configuration not stated) as the molecule, how does the inhibition read?
Answer: 52.4% (active)

Question: Which inhibition does the source give for `Cc1nc(-c2ccc(F)cc2)c(CC(=O)Nc2cccc(S(=O)(=O)N3CCOCC3)c2)s1` here?
Answer: 1.2%

Question: With `O=C(c1cccc(-n2cccc2)c1)N1CCN(S(=O)(=O)c2ccc(F)cc2)CC1` as the molecule, how does the inhibition read?
Answer: -0.8%

Question: With `O=C1OCC2=C1C(c1ccccc1)CC(=O)N2c1cccc(F)c1` (configuration not stated) as the molecule, how does the inhibition read?
Answer: -1.3%

Question: `CCN1/C(=C\c2ccc3ccccc3[n+]2CC)Sc2cc(C)ccc21` was tested. Which inhibition did it give?
Answer: 71.1% (active)

Question: With `O=c1cnnc(Nc2ccccc2F)[nH]1` as the molecule, how does the inhibition read?
Answer: -1.3%

Question: How did the inhibition turn out when `CCCCCc1c(-c2ccc(OC)c(OC)c2)ncn1CCc1ccccc1OC` was run?
Answer: -0.2%

Question: How did the inhibition turn out when `Fc1cccc(Cc2c(-c3cccc(Cl)c3)nc3ccc(Br)cn23)c1` was run?
Answer: 9.7%

Question: With `Cc1nn(-c2ccc(F)cc2)c(Cl)c1/C=C(/CCC(=O)O)c1nc2ccccc2s1` as the molecule, how does the inhibition read?
Answer: -0.5%

Question: Which inhibition does the source give for `Cc1ccc(C)c(NC(=O)CN(C)C(=O)COc2ccc3ccccc3c2)c1` here?
Answer: -0.4%

Question: `O=C(CC(NC(=O)c1ccccc1)c1ccccc1)Nc1ccc(F)c(F)c1` (configuration not stated) was tested. Which inhibition did it give?
Answer: -0.5%

Question: `COc1ccc(CCNC(=O)C2CC3Cn4c(nc5cc(C)c(C)cc54)C3N2C)cc1` (configuration not stated) was tested. Which inhibition did it give?
Answer: -0.2%

Question: Which inhibition does the source give for `CCc1ccc(CCC(=O)Nc2ccc(S(N)(=O)=O)cc2)o1` here?
Answer: 0.3%

Question: For `CC1(C(=O)NS(=O)(=O)C2CC2)CCCN(C(=O)CSc2ccccc2)C1` (configuration not stated), which inhibition is on record?
Answer: 0.5%

Question: `CC1=CCC2C(=O)N(c3cccc(C(=O)NC(C)c4ccccc4)c3)C(=O)C2C1` (configuration not stated) was tested. Which inhibition did it give?
Answer: -3.1%

Question: How did the inhibition turn out when `Cc1cccc(S(=O)(=O)N(C)C[C@H]2OCc3cnnn3CCCC(=O)N([C@@H](C)CO)C[C@H]2C)c1` was run?
Answer: -0.3%

Question: `O=c1c2[nH]c3ccc(Cl)cc3c2ncn1Cc1ccccn1` was tested. Which inhibition did it give?
Answer: 1%

Question: With `CCCCOCCCNC(=O)C[C@@H]1C[C@@]2(C(=O)OC)CCCCC=C2N(CCC2=CCCCC2)C1=O` as the molecule, how does the inhibition read?
Answer: -0.3%

Question: `Cc1cc2cc(CNC(=O)c3cccs3)ccc2[nH]1` was tested. Which inhibition did it give?
Answer: 75.4% (active)

Question: Which inhibition does the source give for `CC(C)(C)CC(=O)Nc1nc(C(N)Cc2ccc(C(F)(F)F)cc2)cs1` (configuration not stated) here?
Answer: -0.5%

Question: With `COc1ccc(CCNC(=S)N2CCN(S(=O)(=O)c3ccc(F)cc3)CC2)cc1` as the molecule, how does the inhibition read?
Answer: 0.6%

Question: How did the inhibition turn out when `CC(C)CN(C(=O)CN1CCN(S(=O)(=O)c2ccccc2)CC1)c1c(N)n(CC(C)C)c(=O)[nH]c1=O` was run?
Answer: -2.5%

Question: Which inhibition does the source give for `COC(=O)C[n+]1cccc2ccccc21` here?
Answer: 28.6%

Question: Which inhibition does the source give for `COCCNC(=O)COc1ccc(N(C)S(=O)(=O)c2ccc3ccccc3c2)cc1` here?
Answer: -1.4%

Question: How did the inhibition turn out when `COCCNC(=S)N/N=C/c1c(C)[nH]c2ccccc12` was run?
Answer: 42.9% (active)

Question: `COc1ccc(-c2cc3c(c4c2ccn4C)C2CCC3C2)cn1` (configuration not stated) was tested. Which inhibition did it give?
Answer: 52.1% (active)

Question: For `Nc1ncnc2c1cnn2C1CC(O)C(CO)O1` (configuration not stated), which inhibition is on record?
Answer: 0.6%

Question: How did the inhibition turn out when `CCc1nc2c(OCC(=O)C(C)(C)C)cccn2c1N(C)C(=O)c1ccccc1F` was run?
Answer: -0.5%

Question: How did the inhibition turn out when `Cc1cccc(-n2c(SCC(N)=O)nc3c(c2=O)C2(CCCCC2)Cc2ccccc2-3)c1` was run?
Answer: -0.1%

Question: How did the inhibition turn out when `O=C(NCCc1ccco1)C(=O)NCCC1CCCCN1S(=O)(=O)c1ccccc1` (configuration not stated) was run?
Answer: -3.9%

Question: For `COc1cc(/C=C2/SC(=S)N(Cc3ccccc3)C2=O)cc(OC)c1O`, which inhibition is on record?
Answer: 39.9% (active)

Question: How did the inhibition turn out when `COc1ccc(NC(=O)c2sc(=O)n(Cc3ccc(S(=O)(=O)N(C)C)cc3)c2C)cc1` was run?
Answer: -0.2%

Question: `CCc1[nH]nc(C(=O)N2CCCC(CO)(Cc3ccc(F)cc3F)C2)c1C` (configuration not stated) was tested. Which inhibition did it give?
Answer: 0.2%

Question: For `Cc1ccc(CNC(=O)C(=O)c2cn(CC(=O)N3CCCC3)c3ccccc23)cc1`, which inhibition is on record?
Answer: 0%

Question: With `COC(=O)c1ccc2nc(-c3ccc(OC)c(OC)c3)c(Cc3ccccc3)n2c1` as the molecule, how does the inhibition read?
Answer: 3%

Question: `CN(C(=O)CSc1nnc(-c2n[nH]c3ccccc23)o1)c1ccccc1` was tested. Which inhibition did it give?
Answer: 0.1%

Question: `CCc1nc2c(OCCOc3ccccc3)cccn2c1N(C)C(=O)c1ccccc1F` was tested. Which inhibition did it give?
Answer: -0.2%
